FLuc counter: counter-screen for miR-21 project: firefly luciferase inhibitors or activators | 360,000 tested, 6.9% active | AID 588342 | purified FLuc, Km substrates, luminescence inhibition | Potency, µM (highest dose often 57.5 µM), hits mostly inhibitors | P08659; note: nearly all actives have a fitted effect of over 55% in size
Target sequence (P08659 whole entry, looked up): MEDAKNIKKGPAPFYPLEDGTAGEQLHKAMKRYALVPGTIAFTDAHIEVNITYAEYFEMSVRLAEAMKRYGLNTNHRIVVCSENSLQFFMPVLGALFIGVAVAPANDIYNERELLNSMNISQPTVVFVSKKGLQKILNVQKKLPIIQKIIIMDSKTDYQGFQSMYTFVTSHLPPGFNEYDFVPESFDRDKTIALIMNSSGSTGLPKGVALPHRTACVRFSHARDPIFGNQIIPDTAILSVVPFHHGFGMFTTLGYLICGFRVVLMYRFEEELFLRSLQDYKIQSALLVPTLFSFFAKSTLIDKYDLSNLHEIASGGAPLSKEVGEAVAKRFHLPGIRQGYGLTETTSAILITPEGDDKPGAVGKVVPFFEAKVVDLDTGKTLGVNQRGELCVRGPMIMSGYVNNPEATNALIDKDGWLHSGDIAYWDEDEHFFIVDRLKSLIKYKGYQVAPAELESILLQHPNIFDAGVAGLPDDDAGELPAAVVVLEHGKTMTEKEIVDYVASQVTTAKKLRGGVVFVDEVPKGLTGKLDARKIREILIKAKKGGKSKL
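Biochemical qHTS of compounds, final roughly 60 µM downward over six points, against 10 nM purified firefly luciferase using Km concentrations of substrates (10 uM D-luciferin, 10 uM ATP) in Tris acetate pH 7.5 buffer; luminescence output.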
NPC1 promoter act: activators of NPC1 promoter; Huh7 NPC1 promoter luciferase reporter, 24 h; Potency, µM (doses to about 9.22 µM), actives largely listed as activators; 320,000 tested, 2.4% active; AID 485313; note: nearly all actives have a fitted effect of over 60% in size
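Quantitative HTS used a cell-based reporter: Huh7 cells stably bearing the NPC1 promoter upstream of luciferase were treated with compounds for 24 h, and promoter activation was read as luminescence.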
Rab9 prom act: activators of Rab9 promoter. Huh7 Rab9 promoter-luciferase reporter, luminescence, 24 h. Potency, µM (series often up to 9.22 µM), hits mostly activators. 320,000 tested, 2.8% active. AID 485297; note: nearly all actives have a fitted effect of over 60% in size
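Luminescence read-out: Huh7 cells stably expressing Rab9-luciferase, treated 24 h with compound at 37 °C, then lysed with luciferase reagent for 10 min at ambient before reading.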
ELG1 genotox: genotoxicity induction in ELG1-luciferase HEK293T cells; HEK293T ELG1-luciferase reporter, luminescence, 16 h; Potency, µM (top dose mostly 46 µM), hits mostly activators; 330,000 tested, 1.3% active; note: nearly all actives have a fitted effect of over 60% in size
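HEK293T cells expressing luciferase-tagged ELG1 were treated with compound or DMSO for 16 hr at 37°C. Luciferase activity was then read after 30 min with ONE-Glo at room temperature; rising signal flags genetic stress.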
p53 reactivator: restores transcriptional activity of mutant p53; 320,000 tested, 0.063% active; Potency, µM (top dose mostly 92.2 µM), actives largely listed as activators; H1299 p53-A138V BP100-luciferase reporter, luminescence, 24 h; note: nearly all actives have a fitted effect of over 45% in size
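p53-null H1299 cells stably carrying temperature-sensitive p53-A138V and a BP100-luciferase reporter were pinned with compounds (4-point, 1:5 series) and held 24 hrs at 37 deg C. Luminescence was read 10 min after detection reagent.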
SMN2 splice enh: enhancers of SMN2 splice variant expression. HEK293 SMN2-luciferase splicing reporter, luminescence, 30-36 h. 210,000 tested, 2.8% active. Potency, µM (top dose mostly 46.1 µM), actives largely listed as activators; note: nearly all actives have a fitted effect of over 55% in size
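HEK293 cells carry an SMN2 […]–luciferase reporter in which exon 7 inclusion puts luciferase in frame. Cells were plated 10-12 h before compound addition, then incubated 30-36 h at 37C. ONE-Glo luminescence was read; sodium butyrate at 4.5 mM final served as control.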
Each line names hits and unclear results; the compound was inactive in the other large screens. The list is not random: actives were taken first. Their share in the collection is about 7.4%. Calls come from the whole dose curve; as a rule, active = well fitted curve in the direction sought with a large enough effect; inconclusive = small, poorly fitted or top-dose-only effect, or another doubt; inactive = no such curve, though single readings can be large; an effect the other way counts as inactive or inconclusive.

COC(=O)c1ccc(C(NC(=O)OCc2ccccc2)/C(=C/[C@@H](C)C(=O)NCc2cc(C)n(C)n2)c2cccnc2)cc1 (some centres undefined)	none (no result: FLuc counter, NPC1 promoter act, Rab9 prom act, ELG1 genotox, p53 reactivator)
N#CCCNS(=O)(=O)c1ccc(C(=O)OCCCOC(=O)c2ccc(S(=O)(=O)NCCC#N)cc2)cc1	FLuc counter 1.2µM (no result: SMN2 splice enh)
O=C(O)c1ccc(-c2nnc(-c3ccccc3)o2)cc1	FLuc counter 5.4µM, NPC1 promoter act 0.32µM, Rab9 prom act inconclusive, ELG1 genotox inconclusive (no result: SMN2 splice enh)
O=C(Nc1cccc(F)c1)Nc1ccc2c(c1)CCC2	FLuc counter 3.38µM, NPC1 promoter act 2.51µM, Rab9 prom act 2.51µM, ELG1 genotox inconclusive (no result: SMN2 splice enh)
O=C(Nc1nc2ccccc2s1)c1cc2c(s1)-c1ccccc1OC2	Rab9 prom act inconclusive, ELG1 genotox 13µM
O=[N+]([O-])c1cccc(C2=NC(c3ccccc3)CO2)c1 (centres undefined)	FLuc counter 26.9µM, NPC1 promoter act inconclusive, Rab9 prom act inconclusive, ELG1 genotox inconclusive, p53 reactivator inconclusive
CCCCN(C(=O)CNC(=O)c1cccs1)C(C(=O)NC1CCCC1)c1ccncc1 (centres undefined)	FLuc counter 7.6µM (no result: SMN2 splice enh)
Cc1ccc(SCc2nc(N)nc(Nc3ccccc3C)n2)c(C)c1	FLuc counter 27µM
COc1cc(/C=N/NC(=O)COc2cc(C)cc(C)c2)ccc1OS(=O)(=O)c1ccc(C)cc1	none
COc1ccc(-c2csc(Nc3cc(C)ccn3)n2)cc1C	FLuc counter 8.49µM, Rab9 prom act inconclusive (no result: SMN2 splice enh)
COC(=O)[C@H](C)N(Cc1ccc(Cl)c(Cl)c1)S(=O)(=O)CCN1CCN(c2ccccc2)CC1	none (no result: FLuc counter, NPC1 promoter act, Rab9 prom act, SMN2 splice enh)
COc1ccc(NC(=O)CSc2oc(-c3cccs3)nc2S(=O)(=O)c2ccc(Br)cc2)c(OC)c1	none (no result: NPC1 promoter act, Rab9 prom act, ELG1 genotox, p53 reactivator)
O=C(NCCCN1CCCCCC1)C(c1ccccc1)C1CCCCC1 (centres undefined)	none (no result: FLuc counter, NPC1 promoter act, Rab9 prom act, ELG1 genotox, p53 reactivator)
O=C(Nc1ccsc1C(=O)O)c1cccc(Oc2ccccc2)c1	FLuc counter 0.76µM, NPC1 promoter act 1.8µM, Rab9 prom act 0.89µM, ELG1 genotox inconclusive, p53 reactivator inconclusive (no result: SMN2 splice enh)
CC(C)N=C1NN=C(c2ccc(F)cc2)CS1	FLuc counter 9.53µM, NPC1 promoter act 0.562µM, Rab9 prom act 0.501µM, SMN2 splice enh 14.1µM
COc1ccc(OC(C)c2nc3ccccc3[nH]2)cc1 (centres undefined)	none (no result: NPC1 promoter act, Rab9 prom act, ELG1 genotox, p53 reactivator, SMN2 splice enh)
Cc1cccc(C(=O)N2c3ccccc3C(=O)OC2c2ccc3c(c2)OCO3)c1 (centres undefined)	SMN2 splice enh inconclusive
COc1ccc(C(=O)Nn2c(SCc3cccc([N+](=O)[O-])c3)nc3ccccc3c2=O)cc1	FLuc counter 5.36µM, NPC1 promoter act 3.98µM, Rab9 prom act 3.55µM, ELG1 genotox 0.731µM (no result: SMN2 splice enh)
Cc1ccc(-c2nc3cccnc3s2)cc1NS(C)(=O)=O	FLuc counter 13µM, NPC1 promoter act inconclusive, Rab9 prom act inconclusive, ELG1 genotox inconclusive (no result: SMN2 splice enh)
COC(=O)[C@H](Cc1ccccc1)NC(=O)c1ccc2ccccc2n1	FLuc counter 6.7µM (no result: SMN2 splice enh)
COc1ccc(CCN(C)C(=O)C2CCCN(C3CCN(Cc4ccccc4)CC3)C2)cc1OC (centres undefined)	none (no result: SMN2 splice enh)
Cc1ccc(-c2cc(-c3ccccc3)nc(NN)n2)cc1	FLuc counter inconclusive (no result: SMN2 splice enh)
N[C@H](Cc1cc(I)c(Oc2ccc(O)c(I)c2)c(I)c1)C(=O)O	none (no result: FLuc counter, NPC1 promoter act, Rab9 prom act, ELG1 genotox, p53 reactivator)
CCn1c(O)c(/C=C/C=C/C=Nc2ccccc2)sc1=S	FLuc counter inconclusive
CCc1ccc(OCC(=O)N/N=C/c2ccc(OS(=O)(=O)c3ccc(C)cc3)c(OC)c2)cc1	FLuc counter 5.4µM
CSc1cccc(NC(=O)COc2ccccc2C)c1	FLuc counter 15.1µM
c1cc2c(cc1-c1csc(NNC3=NCCCCC3)n1)OCCO2	FLuc counter 19µM, Rab9 prom act inconclusive, p53 reactivator inconclusive
O=C(/C=C/c1ccc(Cl)cc1)c1cccnc1	FLuc counter 21µM
COc1ccc2c(c1)CC/C2=N\OC(=O)c1ccccc1C	FLuc counter 1.5µM, NPC1 promoter act inconclusive, Rab9 prom act inconclusive, ELG1 genotox inconclusive, p53 reactivator inconclusive
CCc1ccc(CCC(=O)O)nc1	none (no result: FLuc counter, NPC1 promoter act, Rab9 prom act, ELG1 genotox, p53 reactivator)
COc1cc(C(=O)/C=C/c2cccnc2)ccc1O	FLuc counter 19µM, p53 reactivator inconclusive (no result: SMN2 splice enh)
Nc1cccc(-c2ccc(CO)o2)c1	FLuc counter 17µM (no result: SMN2 splice enh)
Cc1ccc(Nc2nc(N)nc(CSc3nccn3C)n2)c(C)c1	FLuc counter inconclusive, NPC1 promoter act inconclusive, Rab9 prom act inconclusive, ELG1 genotox 15µM
Cc1ccc(NC(=O)C2CCN(c3nc4ccccc4nc3C(F)(F)F)CC2)cc1C	none (no result: NPC1 promoter act, Rab9 prom act, ELG1 genotox, p53 reactivator, SMN2 splice enh)
C/C(=N\NC(=O)CNC(=O)c1ccc(F)cc1)c1ccco1	none (no result: SMN2 splice enh)
COc1ccc(C)cc1S(=O)(=O)Nc1ccc2c(c1)N(C(C)=O)CCC2	none (no result: SMN2 splice enh)
Cc1ccnc(NC(=O)Cc2ccc(-c3ccccc3)cc2)c1	FLuc counter 11µM, ELG1 genotox 2.3µM (no result: SMN2 splice enh)
Cc1nnc(NC(=O)CSc2n[nH]c(-c3ccccc3C)n2)s1	none (no result: SMN2 splice enh)
O=C(Nc1ccc2c(c1)OCO2)C1COc2ccccc2O1 (centres undefined)	FLuc counter 17µM, NPC1 promoter act inconclusive, Rab9 prom act 2.8µM, ELG1 genotox inconclusive, SMN2 splice enh inconclusive
COc1ccc2c(c1)-c1nc(NC(=O)c3cccc(Br)c3)sc1CC2	none (no result: NPC1 promoter act, Rab9 prom act, ELG1 genotox, p53 reactivator)
Cc1[nH]c2ccccc2c1/C=C(\C#N)C(=O)NC(C)c1ccccc1 (centres undefined)	none
COCCNc1nc(-c2cccc(OC)c2)nc2ccccc12	none (no result: FLuc counter, NPC1 promoter act, Rab9 prom act, ELG1 genotox, p53 reactivator)
O=C(COc1ccc2c(c1)OCO2)Nc1ccccc1F	FLuc counter 6.01µM, NPC1 promoter act inconclusive, Rab9 prom act inconclusive, ELG1 genotox inconclusive
CCc1cccc(NC(=O)c2ccc3c(=O)n4nc(Nc5ccccc5OC)sc4nc3c2)c1	none (no result: NPC1 promoter act, Rab9 prom act, ELG1 genotox, p53 reactivator, SMN2 splice enh)
CCn1c(C)cc(/C=C2/NC(=O)N(c3ccccc3)C2=O)c1C	FLuc counter 7.6µM, NPC1 promoter act 3.2µM, Rab9 prom act 1.4µM, ELG1 genotox inconclusive, SMN2 splice enh 11µM
c1ccc(-c2csc(-c3ccc(-c4csnn4)cc3)n2)cc1	FLuc counter inconclusive, Rab9 prom act inconclusive, ELG1 genotox inconclusive (no result: SMN2 splice enh)
c1ccc(C2=NNC(=NCc3ccc4c(c3)OCO4)SC2)cc1	FLuc counter 26.9µM, NPC1 promoter act inconclusive, Rab9 prom act inconclusive, p53 reactivator inconclusive (no result: SMN2 splice enh)
Cc1cc(N2CCC(C)CC2)nc(-c2ccccc2O)n1	none (no result: SMN2 splice enh)
